According to PubChem BioAssay AID1159580 (chemical genetic matrix, 2015):
Among all 5,500 compounds or so, about 2,000 (36%) were called active. Roughly 18% stayed inconclusive and do not appear here. Cut-off read from the data, not from the text of the source: active = normalized growth mostly below about 0.91 (no sharp cut-off); inconclusive = no clear call, values can overlap the other calls; inactive = mostly above about 0.92. Some of the results follow.

Assay: chemical genetic growth profiling, strain panel (AID 1159580);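 note: tested at 20 µM; growth read once vehicle control cultures reached saturation at 30 °C; 1 = growth at the plate median or of vehicle wells; lower values mean less growth of the strain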
Details: growth OD

Measured: normalized growth

CN1CCC[C@H]1c1cccnc1
inactive: S. cerevisiae deletion strains, locus YJR075W, strain HOC1, hits give low values 0.999 | S. cerevisiae deletion strains, locus YKL009W, strain mrt4, hits give low values 0.975 | S. cerevisiae deletion strains, locus YKL068W, hits give low values 0.983 | S. cerevisiae deletion strains, locus YKL085W, strain MDH1 (second series), hits give low values 0.984 | S. cerevisiae deletion strains, locus YKL085W, strain MDH1, hits give low values 0.984 | S. cerevisiae deletion strains, locus YKL160W, strain elf1, hits give low values 1.01 | S. cerevisiae deletion strains, locus YKL190W, strain CNB1, hits give low values 1 | S. cerevisiae deletion strains, locus YKR001C, strain vps1, hits give low values 0.986 | S. cerevisiae deletion strains, locus YKR026C, strain gcn3, hits give low values 1.04 | S. cerevisiae deletion strains, locus YKR091W, strain srl3, hits give low values 1.02 | S. cerevisiae deletion strains, locus YLL001W, strain dnm1, hits give low values 1.05 | S. cerevisiae deletion strains, locus YLL026W, hits give low values 1.02 | S. cerevisiae deletion strains, locus YLL041C, strain sdh2, hits give low values 1.02 | S. cerevisiae deletion strains, locus YLR027C, strain aat2, hits give low values 1.01 | S. cerevisiae deletion strains, locus YLR039C, strain RIC1, hits give low values 0.981 | S. cerevisiae deletion strains, locus YLR058C, strain SHM2, hits give low values 0.987 | S. cerevisiae deletion strains, locus YLR102C, strain apc9, hits give low values 0.995 | S. cerevisiae deletion strains, locus YLR113W, strain HOG1, hits give low values 0.921 | S. cerevisiae deletion strains, locus YLR221C, strain rsa3, hits give low values 1.04 | S. cerevisiae deletion strains, locus YLR258W, strain gsy2, hits give low values 1.02 | S. cerevisiae deletion strains, locus YLR262C, strain YPT6 (second series), hits give low values 1.04 | S. cerevisiae deletion strains, locus YLR262C, strain YPT6, hits give low values 1.01 | S. cerevisiae deletion strains, locus YLR268W, strain sec22, hits give low values 1 | S. cerevisiae deletion strains, locus YLR320W, strain mms22, hits give low values 1.03 | S. cerevisiae deletion strains, locus YLR330W, strain CHS5, hits give low values 0.987 | S. cerevisiae deletion strains, locus YLR342W, strain FKS1 (second series), hits give low values 0.976 | S. cerevisiae deletion strains, locus YLR342W, strain FKS1, hits give low values 1.02 | S. cerevisiae deletion strains, locus YLR357W, strain rsc2, hits give low values 1.04 | S. cerevisiae deletion strains, locus YLR370C, strain arc18, hits give low values 1.03 | S. cerevisiae deletion strains, locus YLR371W, strain rom2, hits give low values 0.99 | S. cerevisiae deletion strains, locus YLR384C, strain iki3, hits give low values 1.04 | S. cerevisiae deletion strains, locus YLR418C, strain cdc73, hits give low values 1.02 | S. cerevisiae deletion strains, locus YML016C, strain PPZ1, hits give low values 0.99 | S. cerevisiae deletion strains, locus YML032C, strain rad52, hits give low values 0.999 | S. cerevisiae deletion strains, locus YML120C, strain ndi1, hits give low values 1.03 | S. cerevisiae deletion strains, locus YML124C, strain tub3, hits give low values 0.992 | S. cerevisiae deletion strains, locus YMR058W, strain fet3, hits give low values 1.03 | S. cerevisiae deletion strains, locus YMR078C, strain ctf18, hits give low values 0.979 | S. cerevisiae deletion strains, locus YMR125W, strain sto1, hits give low values 1.05 | S. cerevisiae deletion strains, locus YMR129W, hits give low values 1.04 | S. cerevisiae deletion strains, locus YMR205C, strain PFK2, hits give low values 1.03 | S. cerevisiae deletion strains, locus YMR223W, strain ubp8, hits give low values 0.978 | S. cerevisiae deletion strains, locus YMR231W, strain pep5, hits give low values 1.03 | S. cerevisiae deletion strains, locus YMR263W, strain SAP30, hits give low values 1.02 | S. cerevisiae deletion strains, locus YMR307W, strain GAS1, hits give low values 0.946 | S. cerevisiae deletion strains, locus YNL067W, strain RPL9B, hits give low values 1.02 | S. cerevisiae deletion strains, locus YNL071W, strain lat1, hits give low values 1.04 | S. cerevisiae deletion strains, locus YNL128W, strain TEP1, hits give low values 1.02 | S. cerevisiae deletion strains, locus YNL153C, strain GIM3, hits give low values 1.02 | S. cerevisiae deletion strains, locus YNL183C, strain NPR1, hits give low values 0.938 | S. cerevisiae deletion strains, locus YNL209W, strain ssb2, hits give low values 1.03 | S. cerevisiae deletion strains, locus YNL233W, strain BNI4, hits give low values 1.01 | S. cerevisiae deletion strains, locus YNL248C, strain rpa49, hits give low values 1.03 | S. cerevisiae deletion strains, locus YNL250W, strain rad50, hits give low values 0.988 | S. cerevisiae deletion strains, locus YNL271C, strain bni1, hits give low values 0.985 | S. cerevisiae deletion strains, locus YNL298W, strain CLA4, hits give low values 1 | S. cerevisiae deletion strains, locus YNL307C, strain MCK1, hits give low values 1 | S. cerevisiae deletion strains, locus YNL322C, strain KRE1 (second series), hits give low values 1.04 | S. cerevisiae deletion strains, locus YNL322C, strain KRE1, hits give low values 0.992 | S. cerevisiae deletion strains, locus YNR049C, strain mso1, hits give low values 1.02 | S. cerevisiae deletion strains, locus YNR052C, strain pop2, hits give low values 0.972 | S. cerevisiae deletion strains, locus YOL006C, strain TOP1, hits give low values 0.988 | S. cerevisiae deletion strains, locus YOL012C, strain htz1 1.12 | S. cerevisiae deletion strains, locus YOL147C, strain pex11, hits give low values 0.996 | S. cerevisiae deletion strains, locus YOR001W, strain rrp6, hits give low values 1.02 | S. cerevisiae deletion strains, locus YOR061W, strain CKA2, hits give low values 0.999 | S. cerevisiae deletion strains, locus YOR069W, strain VPS5, hits give low values 0.988 | S. cerevisiae deletion strains, locus YOR070C, strain gyp1, hits give low values 1.02 | S. cerevisiae deletion strains, locus YOR080W, strain dia2, hits give low values 1.03 | S. cerevisiae deletion strains, locus YOR083W, strain WHI5, hits give low values 1.02 | S. cerevisiae deletion strains, locus YOR106W, strain vam3, hits give low values 1.07 | S. cerevisiae deletion strains, locus YOR136W, strain idh2, hits give low values 0.988 | S. cerevisiae deletion strains, locus YOR144C, strain elg1, hits give low values 0.993 | S. cerevisiae deletion strains, locus YOR184W, strain ser1, hits give low values 0.959 | S. cerevisiae deletion strains, locus YOR231W, strain MKK1, hits give low values 0.952 | S. cerevisiae deletion strains, locus YOR265W, strain rbl2, hits give low values 1.03 | S. cerevisiae deletion strains, locus YOR270C, strain vph1, hits give low values 1.12 | S. cerevisiae deletion strains, locus YOR290C, strain snf2, hits give low values 1.02 | S. cerevisiae deletion strains, locus YOR316C, strain cot1, hits give low values 0.989 | S. cerevisiae deletion strains, locus YPL051W, strain arl3, hits give low values 1.01 | S. cerevisiae deletion strains, locus YPL055C, strain LGE1, hits give low values 1.04 | S. cerevisiae deletion strains, locus YPL078C, strain atp4, hits give low values 1.03 | S. cerevisiae deletion strains, locus YPL106C, strain sse1, hits give low values 1 | S. cerevisiae deletion strains, locus YPL240C, strain hsp82, hits give low values 1.03 | S. cerevisiae deletion strains, locus YPL241C, strain CIN2, hits give low values 0.996 | S. cerevisiae deletion strains, locus YPL256C, strain CLN2, hits give low values 0.943 | S. cerevisiae deletion strains, locus YPR119W, strain clb2, hits give low values 1 | S. cerevisiae deletion strains, locus YPR141C, strain kar3, hits give low values 0.968 | S. cerevisiae deletion strains, locus YPR163C, strain tif3, hits give low values 0.999 | S. cerevisiae deletion strains, locus YPR167C, strain met16, hits give low values 0.99 | S. cerevisiae deletion strains, strain wtn01, hits give low values 0.998 | S. cerevisiae strains, strain wild type, hits give low values 0.999
